The text below walks through data of PubChem BioAssay (Tox21).

Unmarked numbers belong to inactive results. Inconclusive results are not listed. The source made the active and inactive calls. Unless noted, calls follow the shape of the dose curve; as a rule, active = well fitted curve in the direction sought with a large enough effect in the repeat runs; inconclusive = weak or mixed curves; inactive = no such curve, though single readings can be large; an effect the other way counts as inactive or inconclusive.

Experiment [1] in a line: qHTS assay for small molecule agonists of the p53 signaling pathway (AID 651631; calls by dose curve; also: nearly all actives have a fitted effect of over 15% in size). The essentials: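 HCT-116 cells carrying a beta-lactamase reporter under p53 response elements were dosed with compound for 16 h at 37 °C. LiveBLAzer B/G FRET substrate was then added for 2 h at room temperature, and fluorescence intensity was read to detect pathway agonism.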
Experiment [2] in a line: qHTS assay for small molecules that induce genotoxicity in human embryonic kidney cells expressing luciferase-tagged ATAD5 (AID 651632). Also: nearly all actives have a fitted effect of over 15% in size. A digest of the protocol:
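Test compounds were delivered by pin tool onto HEK293T reporter cells (2,000/well) expressing ATAD5 fused to luciferase. After 16 hr at 37C, 5% CO2, Amplite was added for 30 min at room temperature and luminescence was measured.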

Experiment [3] is described as follows: qHTS assay for small molecule agonists of the p53 signaling pathway - cell viability (AID 651633; calls by dose curve;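 also: p53RE-bla HCT reporter cells with a stable beta-lactamase p53 reporter; series mostly up to about 83 µM; nearly all actives have a fitted effect of over 30% in size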). A digest of the protocol:
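p53RE-bla cells, seeded at 4,000 per well and rested 5 h at 37 C/5% CO2, received compounds in DMSO for 16 h at 37 C. CellTiter-Glo was then added, and luminescence was read after 30 min at room temperature to gauge cytotoxicity.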
(In general: Quantitative high-throughput screening tests each substance at several concentrations.)

The nature of experiment [4]: qHTS assay for small molecules that induce genotoxicity in human embryonic kidney cells expressing luciferase-tagged ATAD5 - cell viability (AID 651634; calls by dose curve; also: nearly all actives have a fitted effect of over 25% in size). A digest of the protocol:
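Quantitative high-throughput format. HEK293T cells expressing ATAD5 fused to luciferase were plated at 2,000 cells/well and treated 15.5 hr with compound versus DMSO. Viability was determined by fluorescent live-cell protease substrate, 30 min at 37C.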

Experiment [5] is described as follows: qHTS assay to test for compound auto fluorescence at 590 nm (red) in HepG2 cells (AID 720674). The essentials: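 Compound auto-fluorescence is scored relative to Rose Bengal sodium, measured at 540/590 nm in live HepG2 cultures after 1 hr compound contact (37 C, 5% CO2).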
The nature of experiment [6]: qHTS assay to test for compound auto fluorescence at 460 nm (blue) in HEK293 cells (AID 720678). A digest of the protocol: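 Intrinsic compound fluorescence is recorded in live HEK293 cultures after overnight incubation at 37C, 5% CO2, using excitation 405 nm and emission 460 nm. Values are referenced to triamterene.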
Experiment [7] in a line: qHTS assay to test for compound auto fluorescence at 590 nm (red) in HEK293 cells (AID 720679). The essentials: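 Red autofluorescence, HEK293 cells: 2,000 cells/well; attach 4-5 hr 37C; add 23 nL cpd or DMSO; incubate o/n 37C 5% CO2; read Ex540/Em590; Rose Bengal sodium reference.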
A short description of experiment [8]: qHTS assay for small molecule disruptors of the mitochondrial membrane potential - cell viability (AID 720634; calls by dose curve;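 also: human HepG2 liver cancer cells; series mostly up to about 83 µM; nearly all actives have a fitted effect of over 20% in size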). A digest of the protocol:
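Same-well counter-screen: following the MMP dye addition, CellTiter-Glo was added to 1 hr compound-treated HepG2 cells and luminescence read after 30 min at room temperature.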

The nature of experiment [9]: qHTS assay for small molecule disruptors of the mitochondrial membrane potential (AID 720635). Also: potency is read from the fitted curve at half-maximal effect. A digest of the protocol:
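HepG2 cells (2,000/well) attached overnight at 37C, then took compound for 1 hr at 37C, 5% CO2. Mito-MPS dye was added for 30 min; fluorescence was read at 490/535 nm (monomers) and 540/590 nm (aggregates).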

The nature of experiment [10]: qHTS assay to test for compound auto fluorescence at 535 nm (green) in HepG2 cells (AID 720675).

`CN1CCN(c2cc3c(cc2F)c(=O)c(C(=O)O)cn3-c2ccc(F)cc2)CC1`: the call in [1], in experiment [3], in experiment [5], in [6] and in experiment [7] was inactive. Moreover, the Potency result in experiment [2] and in experiment [4] was “inactive” each time.
With `Nc1c[n+](N2CCOCC2)no1`, the Potency entry in experiment [2], in experiment [4], in experiment [8] and in [9] was “inactive” each time. In addition, the outcome in experiment [3], in experiment [5], in [10], in experiment [6] and in experiment [7] was inactive.
`CC(C)CNCC(C)C`: the compound was called inactive in [1], in [3], in experiment [5], in [6] and in experiment [7]. The Potency result in [2], in experiment [8] and in [9] was “inactive” each time.
For `OCCOc1ccc(OCCO)cc1`, the result in experiment [1], in experiment [3], in [5], in experiment [10], in experiment [6] and in experiment [7] was inactive. The Potency entry in experiment [2] and in experiment [8] was “inactive” each time. Further, in [9], the Potency is 1.56 µM (active).
`COCCCOCCCOC`: the Potency result in experiment [2], in experiment [4], in experiment [8] and in experiment [9] was “inactive” each time. For the same compound, the call in experiment [3], in experiment [5], in experiment [10], in experiment [6] and in experiment [7] was inactive.
Turning to `CCCCCCCCCCCCN(CCCCCCCCCCCC)CCCCCCCCCCCC`, the call in [1], in [3], in experiment [5], in experiment [10], in experiment [6] and in [7] was inactive. Besides, the Potency result in [2] and in experiment [8] was “inactive” throughout.
On to `CN(C)CCCSc1ccccc1NC(=O)/C=C/c1ccccc1`, for which the call in experiment [1], in experiment [3], in experiment [5], in [6] and in experiment [7] was inactive. Besides, the Potency result in experiment [2], in [8] and in [9] was “inactive” in each case.
`Nc1c2c(nc3ccccc13)CCCC2O` (stereo not drawn): the Potency result in experiment [2], in experiment [4], in [8] and in experiment [9] was “inactive” throughout. Also, the compound was classed as inactive in experiment [3], in experiment [5], in experiment [10], in experiment [6] and in experiment [7].
For `COc1c(N2C[C@@H]3CCCN[C@@H]3C2)c(F)cc2c(=O)c(C(=O)O)cn(C3CC3)c12`, the call in experiment [1], in experiment [3], in [5], in [10], in [6] and in experiment [7] was inactive. The Potency result in [2] and in experiment [8] was “inactive” in each case.
In the case of `CCCCCCCCCCCCCCCCC`, the Potency entry in [2], in [4], in experiment [8] and in experiment [9] was “inactive” in each case. Further, the compound was called inactive in [3], in [5], in experiment [10], in [6] and in experiment [7].
Regarding `O=C(O)CCCc1ccccc1`, the Potency entry in experiment [2], in [4], in experiment [8] and in [9] was “inactive” each time. In addition, the outcome in experiment [3], in experiment [5], in [10], in experiment [6] and in [7] was inactive.
On to `CC(C)CCCC(C)N` (stereo not drawn), for which the compound was classed as inactive in [1], in experiment [3], in [5], in [10], in [6] and in experiment [7]. In addition, the Potency result in experiment [2], in experiment [8] and in [9] was “inactive” in each case.
Take `Cc1c(NC(C)C)c(=O)n(-c2ccccc2)n1C`: the compound was classed as inactive in [1], in experiment [3], in experiment [5], in [10], in experiment [6] and in [7]. Also, the Potency result in [2], in experiment [8] and in experiment [9] was “inactive” in each case.
Regarding `Brc1c(NC2=NCCN2)ccc2nccnc12`, the compound was called inactive in experiment [1], in experiment [3], in experiment [5], in experiment [10], in experiment [6] and in experiment [7]. Besides, the Potency entry in experiment [8] is “inactive”.
As for `Oc1ccc(C2CNCCc3c2cc(O)c(O)c3Cl)cc1` (stereo not drawn), the Potency entry in experiment [2], in [4], in experiment [8] and in [9] was “inactive” in each case. The compound was called inactive in [3], in experiment [5], in [10], in [6] and in experiment [7].
On to `CCOC(=O)[C@H](CCc1ccccc1)N[C@@H](C)C(=O)N1[C@H](C(=O)O)C[C@@H]2CCC[C@@H]21`, for which the result in experiment [1], in [3], in [5], in experiment [10], in [6] and in experiment [7] was inactive. Also, the Potency result in experiment [2] and in [8] was “inactive” throughout.
In the case of `O=C1CC2CC1C1CCCC21` (stereo not drawn), the compound was called inactive in experiment [1], in experiment [3], in experiment [5], in experiment [6] and in experiment [7]. Moreover, the Potency result in experiment [8] and in experiment [9] was “inactive” in each case.
Take `O=c1[nH]c(=O)n([C@H]2C[C@H](O)[C@@H](CO)O2)cc1I`: the call in [1], in experiment [3], in experiment [5], in [10], in [6] and in [7] was inactive. Besides, the Potency entry in experiment [4], in [8] and in experiment [9] was “inactive” throughout.
For the compound `CC(C)NCC(O)c1ccc(NS(C)(=O)=O)cc1` (stereo not drawn), the Potency result in experiment [2], in [4], in experiment [8] and in [9] was “inactive” in each case. The outcome in experiment [3], in experiment [5], in [10], in [6] and in experiment [7] was inactive.
Take `c1ccc([C@H]2CN3CCSC3=N2)cc1`: the outcome in experiment [1], in experiment [3], in experiment [5], in experiment [10], in experiment [6] and in experiment [7] was inactive. The Potency result in experiment [2] and in experiment [8] was “inactive” in each case.
In the case of `CCn1ccnc1CC1COc2ccccc2O1` (stereo not drawn), the result in experiment [1], in experiment [3], in experiment [5], in experiment [10], in experiment [6] and in experiment [7] was inactive. Also, the Potency result in [2], in experiment [8] and in [9] was “inactive” throughout.
For `FC(F)OC(Cl)C(F)(F)F` (stereo not drawn), the Potency result in experiment [2], in experiment [4], in experiment [8] and in [9] was “inactive” throughout. In addition, the outcome in [3], in experiment [5], in [10], in experiment [6] and in [7] was inactive.
Consider `NC(=O)c1ccc(N)cc1`, for which the call in experiment [1], in [3], in experiment [5], in experiment [10], in experiment [6] and in experiment [7] was inactive. Further, the Potency entry in experiment [2] and in experiment [8] was “inactive” in each case.
With `NS(=O)(=O)c1ccc(C(=O)O)cc1`, the compound was called inactive in experiment [1], in [3], in experiment [5], in experiment [10], in experiment [6] and in experiment [7]. Further, the Potency entry in [2], in [8] and in experiment [9] was “inactive” each time.
In the case of `CCc1nccnc1CC`, the call in experiment [1], in experiment [3], in experiment [5], in experiment [10], in experiment [6] and in [7] was inactive. The Potency entry in experiment [2] and in experiment [8] was “inactive” each time.
For the compound `N=C(N)c1ccc(OCCCOc2ccc(C(=N)N)cc2)cc1`, the compound was called inactive in experiment [1], in experiment [3], in experiment [5], in experiment [10], in experiment [6] and in experiment [7]. Also, the Potency entry in [2], in experiment [8] and in experiment [9] was “inactive” in each case.
Turning to `CC(=O)Nc1c(I)cc(I)c(C(=O)O)c1I`, the compound was called inactive in [1], in experiment [3], in experiment [5], in experiment [10], in [6] and in [7]. Besides, the Potency entry in experiment [2], in [8] and in experiment [9] was “inactive” each time.
Consider `O=C1CCCCCCCCCCCN1`, for which the Potency result in experiment [2], in [4], in experiment [8] and in experiment [9] was “inactive” throughout. Besides, the compound was classed as inactive in experiment [3], in [5], in [10], in experiment [6] and in experiment [7].
